Several values for one entry are separate records, joined by “and”; a condition that tells them apart may be missing. Identical values can stand only once. Records with an inconclusive call do not appear. More than one record can exist for a structure, and the calls need not agree. Activity calls are given as the source filed them. Unless noted, calls follow the shape of the dose curve; as a rule, active = well fitted curve in the direction sought with a large enough effect in the repeat runs; inconclusive = weak or mixed curves; inactive = no such curve, though single readings can be large; an effect the other way counts as inactive or inconclusive.

Assay [1] in a line: qHTS assay to identify small molecule agonists of the peroxisome proliferator-activated receptor delta (PPARd) signaling pathway - cell viability counter screen (AID 743211). Also: nearly all actives have a fitted effect of over 55% in size. The method, boiled down: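 Viability of GeneBLAzer PPARd UAS-bla HEK293H cells was assessed after 17 h compound incubation at 37C, using CellTiter-Glo reagent added after the reporter read and luminescence recorded 30 min later.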

For assay [2], the target named is Peroxisome proliferator-activated receptor delta (Homo sapiens) (UniProt Q03181). Description: qHTS assay to identify small molecule agonists of the peroxisome proliferator-activated receptor delta (PPARd) signaling pathway (AID 743212; calls by dose curve). The method, boiled down:
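Read-out: beta-lactamase FRET fluorescence after 2 h room-temperature incubation with LiveBLAzer B/G substrate. Cells were HEK293H carrying a UAS-bla reporter for PPARd, treated at 37 C with DMSO-dissolved compounds.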

Assay [3] in a line: qHTS assay to identify small molecule antagonists of the peroxisome proliferator-activated receptor delta (PPARd) signaling pathway - cell viability counter screen (AID 743213). Also: nearly all actives have a fitted effect of over 50% in size. The method, boiled down: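 Cytotoxicity counter screen: CellTiter-Glo luminescence read 30 min after addition, in the same wells as the reporter assay. There, PPARd UAS-bla HEK293H cells (3000/well) were treated 17 h at 37 C with compound and 300 nM L165041.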
In general terms: In qHTS, concentration-response curves come from the screen itself.

Assay [4] concerns the target Peroxisome proliferator-activated receptor delta (Homo sapiens) (UniProt Q03181). Description: qHTS assay to identify small molecule antagonists of the peroxisome proliferator-activated receptor delta (PPARd) signaling pathway (AID 743215; active = well fitted inhibition curve with a large enough effect in the signal ratio in the repeat runs, not every such curve was filed as active; the % refers to the signal ratio;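 also: cells stimulated with agonist L165041 at 300 nM final during compound exposure; series mostly up to about 62 µM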). The method in brief:
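Screen format: qHTS, antagonist mode. HEK293H PPARd-bla cells received compound and 300 nM L165041 (final), 17 h, 37 C. Beta-lactamase detected via FRET substrate fluorescence, 2 h, room temperature.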

Assay [5] can be described thus: qHTS assay to identify small molecule agonists of the farnesoid-X-receptor (FXR) signaling pathway - cell viability counter screen (AID 743218). Also: nearly all actives have a fitted effect of over 45% in size. The method in brief:
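Same-well cytotoxicity check on FXR-UAS-bla HEK 293T cells: 5 h attachment, 16 h compound at 37 C, CellTiter-Glo luminescence read at room temperature after 30 min.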

Assay [6] can be described thus: qHTS assay to identify small molecule antagonists of the farnesoid-X-receptor (FXR) signaling pathway - cell viability counter screen (AID 743221; active = well fitted cell-killing curve with a large enough effect in the repeat runs, not every such curve was filed as active; also: nearly all actives have a fitted effect of over 50% in size). The method in brief:
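Quantitative HTS of the Tox21 10K library run in parallel with the beta-lactamase reporter read. HEK 293T cells carrying a UAS-driven bla reporter got compound and 50 uM CDCA (final) for 16 h; ATP-based luminescence followed.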

Assay [7] has as its target Vitamin D3 receptor (Homo sapiens) (UniProt P11473). Kind of assay: qHTS assay to identify small molecule agonists of the vitamin D receptor (VDR) signaling pathway (AID 743222; calls by dose curve). The method, boiled down:
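Using LiveBLAzer B/G FRET detection, agonism was scored in VDR-bla cells exposed overnight (16 h, 37C) to DMSO-dissolved compounds; substrate incubation was 2 h at room temperature.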

The target is the same in assay [8]. Description: qHTS assay to identify small molecule antagonists of the vitamin D receptor (VDR) signaling pathway (AID 743223; active = well fitted inhibition curve with a large enough effect in the signal ratio in the repeat runs, not every such curve was filed as active; the % refers to the signal ratio). The method, boiled down: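 Fluorescence from LiveBLAzer B/G FRET substrate, read after 2 h at room temperature, reflects beta-lactamase reporter activity in VDR-bla cells treated 16 h at 37C with compounds and agonist 1alpha,25-dihydroxyvitamin D3 (3 nM final).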

Assay [9] is described as follows: qHTS assay to identify small molecule agonists of the vitamin D receptor (VDR) signaling pathway - cell viability counter screen (AID 743224). Also: nearly all actives have a fitted effect of over 50% in size. Also: potency is read from the fitted curve at half-maximal effect. The method in brief: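 Counter screen for cytotoxicity: VDR-bla cells at 2,000 cells/well, 16 h compound exposure, then CellTiter-Glo luminescence after the beta-lactamase measurement.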
Assay [10] can be described thus: qHTS assay to identify small molecule antagonists of the vitamin D receptor (VDR) signaling pathway - cell viability counter screen (AID 743225). Also: nearly all actives have a fitted effect of over 50% in size. The method in brief: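 Cells (VDR-UAS-bla HEK 293T) are plated, rested 4 h at 37C, dosed with compound and 3 nM final 1-alpha,25-dihydroxy vitamin D3, and incubated 16 h. Viability is taken from CellTiter-Glo luminescence in the reporter wells.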

The nature of assay [11]: qHTS assay to identify small molecule agonists of the NFkB signaling pathway (AID 1159509; active = well fitted curve in the direction sought with a large enough effect in the signal ratio in the repeat runs, not every such curve was filed as active; the % refers to the signal ratio; also: series mostly up to about 61 µM). The method, boiled down: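 Beta-lactamase reporter assay run in quantitative high-throughput format on an NF-kB-responsive ME-180 line, with 5 hr compound treatment and a FRET-based blue/green fluorescence readout.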
A short description of assay [12]: qHTS assay to identify small molecule agonists of the NFkB signaling pathway - cell viability counter screen (AID 1159515; calls by dose curve; also: series mostly up to about 61 µM; nearly all actives have a fitted effect of over 55% in size). The method in brief: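 Counter screen run alongside the NFkB-bla agonist assay: ME-180 reporter cells exposed to compounds for 5 hr, then lysed with CellTiter-Glo in the same wells. Luminescence, read after 30 min, reflects viable cells.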

Assay [13] in a line: qHTS assay to identify small molecule agonists of the endoplasmic reticulum stress response signaling pathway - cell viability counter screen (AID 1159517; calls by dose curve). The method, boiled down:
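Steps: seed 1,500 ESRE-bla HeLa cells per well; incubate overnight at 37 C, 5% CO2; add compounds in DMSO for 5 hr; run FRET substrate 2 hr RT; add CellTiter-Glo, wait 30 min, read luminescence.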

The nature of assay [14]: qHTS assay to identify small molecule antagonists of the retinoid-related orphan receptor gamma (ROR-gamma) signaling pathway - cell viability counter screen (AID 1159520). Also: nearly all actives have a fitted effect of over 50% in size. The method, boiled down: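 Tet-on ROR gamma CHO cells were given compounds for 2 hr, then doxycycline hyclate at 1 uM final, and incubated 16 hr at 37 C. Viability was measured as ATP content by CellTiter-Glo luminescence.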

Assay [15] deals with Nuclear receptor ROR-gamma (Homo sapiens) (UniProt P51449). Description: qHTS assay to identify small molecule antagonists of the retinoid-related orphan receptor gamma (ROR-gamma) signaling pathway (AID 1159521). The method in brief: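 RORγ antagonism is scored from reduced reporter luminescence in Tet-on CHO cells. Induction used 1 uM final doxycycline hyclate for 16 h at 37 C, following a 2 h compound exposure.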

Assay [16] in a line: qHTS assay to identify small molecule agonists of the AP-1 signaling pathway - cell viability counter screen (AID 1159525; calls by dose curve; also: nearly all actives have a fitted effect of over 55% in size). The method, boiled down: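 Same-well cytotoxicity counter screen of the Tox21 10K library in ME-180 cells. The readout is ATP-dependent luminescence after 5 h compound treatment. Data are normalised to DMSO and tetra n-octyl ammonium bromide controls.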

The nature of assay [17]: qHTS assay to identify small molecule agonists of the AP-1 signaling pathway (AID 1159526; calls by dose curve).
The nature of assay [18]: qHTS assay to identify small molecule agonists of the endoplasmic reticulum stress response signaling pathway (AID 1159516; active = well fitted activation curve with a large enough effect in the signal ratio in the repeat runs, not every such curve was filed as active; the % refers to the signal ratio). The method in brief:
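For this screen, HeLa cells stably carrying beta-lactamase under the ER stress response element received test compounds, positive controls or DMSO for 5 hr at 37 C; B/G FRET substrate was then added and dual-wavelength emission recorded.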

In assay [19] the target is Bile acid receptor (Homo sapiens) (UniProt Q96RI1). Description: qHTS assay to identify small molecule antagonists of the farnesoid-X-receptor (FXR) signaling pathway (AID 743217; active = well fitted inhibition curve with a large enough effect in the signal ratio in the repeat runs, not every such curve was filed as active; the % refers to the signal ratio). The method in brief:
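Quantitative HTS, beta-lactamase reporter format: FXR-UAS-bla HEK 293T cells co-treated 16 h at 37 °C with compounds and 50 uM final chenodeoxycholic acid, then read by B/G FRET fluorescence.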

For assay [20] the target is unchanged. Kind of assay: qHTS assay to identify small molecule agonists of the farnesoid-X-receptor (FXR) signaling pathway (AID 743220; active = well fitted activation curve with a large enough effect in the signal ratio in the repeat runs, not every such curve was filed as active; the % refers to the signal ratio). The method, boiled down:
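FXR-UAS-bla HEK 293T cells carrying a UAS-driven beta-lactamase reporter were plated for 5 h at 37C/5% CO2, then exposed to DMSO-dissolved Tox21 10K compounds for 16 h at 37C. A LiveBLAzer B/G FRET substrate was loaded for 2 h at room temperature before fluorescence reading.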

Sequence of Bile acid receptor (Homo sapiens) (Q96RI1 whole entry, looked up): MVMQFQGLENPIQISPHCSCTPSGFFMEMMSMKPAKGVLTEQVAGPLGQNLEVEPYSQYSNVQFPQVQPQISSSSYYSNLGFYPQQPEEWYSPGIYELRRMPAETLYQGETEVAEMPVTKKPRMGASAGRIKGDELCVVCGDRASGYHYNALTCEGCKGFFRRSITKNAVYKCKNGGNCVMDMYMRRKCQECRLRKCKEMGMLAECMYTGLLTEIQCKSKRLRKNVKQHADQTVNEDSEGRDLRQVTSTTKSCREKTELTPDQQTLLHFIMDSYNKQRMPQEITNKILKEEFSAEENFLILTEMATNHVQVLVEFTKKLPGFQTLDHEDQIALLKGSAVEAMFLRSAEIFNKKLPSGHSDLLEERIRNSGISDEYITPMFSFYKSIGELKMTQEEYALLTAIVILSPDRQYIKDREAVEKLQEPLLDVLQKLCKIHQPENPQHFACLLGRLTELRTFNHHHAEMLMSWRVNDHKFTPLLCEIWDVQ
Sequence of Vitamin D3 receptor (Homo sapiens) (P11473 whole entry, looked up): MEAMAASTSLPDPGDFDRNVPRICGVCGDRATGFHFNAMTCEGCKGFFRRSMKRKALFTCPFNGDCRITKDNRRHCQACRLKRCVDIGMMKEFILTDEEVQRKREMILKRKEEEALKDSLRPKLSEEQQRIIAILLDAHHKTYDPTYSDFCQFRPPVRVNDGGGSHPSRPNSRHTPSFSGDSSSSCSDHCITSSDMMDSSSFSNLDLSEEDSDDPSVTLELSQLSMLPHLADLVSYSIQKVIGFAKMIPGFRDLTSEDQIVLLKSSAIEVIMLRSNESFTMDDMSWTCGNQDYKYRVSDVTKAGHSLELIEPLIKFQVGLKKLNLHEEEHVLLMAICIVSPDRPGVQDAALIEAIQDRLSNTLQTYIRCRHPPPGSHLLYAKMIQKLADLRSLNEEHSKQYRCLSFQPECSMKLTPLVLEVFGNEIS
Sequence of Peroxisome proliferator-activated receptor delta (Homo sapiens) (Q03181 whole entry, looked up): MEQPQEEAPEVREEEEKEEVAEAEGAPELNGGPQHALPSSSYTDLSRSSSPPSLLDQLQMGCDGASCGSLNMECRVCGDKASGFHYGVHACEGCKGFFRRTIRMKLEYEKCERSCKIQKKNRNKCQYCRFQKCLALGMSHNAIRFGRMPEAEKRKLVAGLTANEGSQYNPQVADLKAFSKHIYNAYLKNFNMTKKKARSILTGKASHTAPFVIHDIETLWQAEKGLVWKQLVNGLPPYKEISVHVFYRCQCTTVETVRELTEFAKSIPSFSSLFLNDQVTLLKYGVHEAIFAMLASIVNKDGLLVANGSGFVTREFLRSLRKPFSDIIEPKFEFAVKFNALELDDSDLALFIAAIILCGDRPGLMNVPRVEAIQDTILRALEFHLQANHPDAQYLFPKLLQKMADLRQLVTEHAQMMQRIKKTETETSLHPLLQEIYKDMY

`CN/C(=C\[N+](=O)[O-])NCCSCc1ccc(CN(C)C)o1`: the Potency result in [1], in assay [3], in assay [5], in [8], in assay [9] and in assay [13] was “inactive” in each case. The Potency entry in assay [15] and in assay [17] was “inactive” each time. The compound was called inactive in assay [2], in [4], in [6], in assay [7], in assay [10] and in assay [11]. The call in assay [12], in [14] and in assay [16] was inactive.
For the compound `O=[N+]([O-])c1ccc(O)cc1`, the Potency result in assay [1], in assay [3], in [5], in assay [8], in assay [9] and in [13] was “inactive” each time. Also, in assay [17], the Potency result was “inactive”. In addition, the outcome in assay [2], in assay [4], in assay [6], in assay [7], in [10] and in [11] was inactive. Also, the compound was called inactive in [12], in assay [18] and in assay [14].
Take `CCOC(=O)C(C)(C)Oc1ccc(Cl)cc1`: the Potency result in assay [1], in assay [3], in assay [19], in assay [5], in assay [8] and in assay [9] was “inactive” in each case. For the same compound, the Potency result in assay [13], in [15] and in assay [17] was “inactive” each time. In addition, the result in assay [2], in [4], in assay [6], in [7], in assay [10] and in assay [11] was inactive. Further, the call in [12], in [14] and in assay [16] was inactive.
In the case of `O=C(O)Cc1cccc2ccccc12`, the Potency entry in assay [1], in assay [3], in assay [19], in assay [5], in assay [8] and in assay [9] was “inactive” throughout. Also, the Potency result in assay [13], in [15] and in assay [17] was “inactive” throughout. Besides, the outcome in assay [2], in assay [4], in [20], in assay [6], in assay [7] and in [10] was inactive. Besides, the result in assay [11], in assay [12], in assay [14] and in assay [16] was inactive.
With `O=C1CCCCCN1`, the Potency entry in [1], in assay [3], in assay [19], in assay [5], in assay [8] and in assay [9] was “inactive” each time. The Potency result in [13], in assay [15] and in [17] was “inactive” in each case. Also, the call in assay [2], in assay [4], in [6], in [7], in [10] and in assay [11] was inactive. For the same compound, the compound was called inactive in assay [12], in assay [14] and in assay [16].
In the case of `CC(C)Cc1ccc(C(C)C(=O)O)cc1` (centres undefined), the Potency result in assay [1], in assay [3], in assay [5], in [13], in assay [15] and in [17] was “inactive” in each case. In addition, the call in [2], in assay [4], in [6], in assay [11], in assay [12] and in [18] was inactive. In addition, in [14], the outcome was inactive.
Turning to `CCCCCCCCOc1ccc(C(=O)c2ccccc2)c(O)c1`, the Potency result in assay [1], in assay [3], in [19], in [8], in assay [13] and in assay [15] was “inactive” throughout. The Potency entry in assay [17] was “inactive”. In addition, the outcome in [2], in assay [4], in [20], in assay [6], in [7] and in [10] was inactive. Besides, the result in [11], in assay [12], in assay [14] and in assay [16] was inactive. The Potency result in assay [9] is “inactive and 49 µM (active)”.

The values are drawn from PubChem BioAssay (Tox21).
